Data as given in the supplement of paper PMC3334620.
In all, about 33,000 sequences were measured (“E-score (-0.5 to 0.5)”: median about -0.01, highest 2% from about 0.26 on). The entries come from a sample that favours the highest values as a whole.

Target: Ste12 (UniProt P13574)
Assay: PBM E-score (8-mer binding enrichment) (E-score (-0.5 to 0.5)); higher = stronger / more preferred TF binding
Settings: protein concentration: 200 nM; construct: GST-DNA-binding domain
Procedure: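 Universal 'all 10-mer' protein binding microarrays (Agilent AMADID 015681) probed with GST-tagged S. cerevisiae TFs (full-length or DBD) made by in vitro transcription/translation (PURExpress), about 100-200 nM. Bound TF was detected with fluorescent anti-GST. Each ungapped 8-mer (which stands for itself and its reverse complement) is scored by the PBM enrichment score (E-score), a modified Wilcoxon-Mann-Whitney statistic from -0.5 to +0.5, computed with the Universal PBM Analysis Suite. Scale: above 0.35 generally sequence-specific binding.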

UniProt P13574, sequence (P13574 whole entry): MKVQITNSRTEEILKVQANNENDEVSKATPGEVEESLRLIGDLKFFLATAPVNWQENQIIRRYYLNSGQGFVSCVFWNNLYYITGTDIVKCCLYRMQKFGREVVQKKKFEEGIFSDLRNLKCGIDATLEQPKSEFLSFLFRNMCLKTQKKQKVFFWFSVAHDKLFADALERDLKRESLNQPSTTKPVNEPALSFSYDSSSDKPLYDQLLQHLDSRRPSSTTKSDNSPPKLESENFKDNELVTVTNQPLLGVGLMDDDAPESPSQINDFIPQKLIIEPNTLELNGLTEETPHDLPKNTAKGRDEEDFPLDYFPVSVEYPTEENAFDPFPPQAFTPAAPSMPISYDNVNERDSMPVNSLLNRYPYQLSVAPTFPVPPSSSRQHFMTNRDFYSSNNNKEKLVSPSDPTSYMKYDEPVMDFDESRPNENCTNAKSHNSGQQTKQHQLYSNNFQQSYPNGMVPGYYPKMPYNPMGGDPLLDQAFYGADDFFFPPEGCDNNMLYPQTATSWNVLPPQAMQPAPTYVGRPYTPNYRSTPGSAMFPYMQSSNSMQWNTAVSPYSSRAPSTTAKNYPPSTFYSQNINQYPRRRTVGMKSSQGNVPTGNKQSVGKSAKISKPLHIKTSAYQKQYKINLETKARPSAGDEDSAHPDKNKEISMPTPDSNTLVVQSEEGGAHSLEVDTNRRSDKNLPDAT

| Sequence | PBM E-score |
| --- | --- |
| CGTGTTGC | 0.0401 |
| GTAGCTAC | -0.201 |
| AAAGCGGC | 0.054 |
| ATCAAACC | 0.217 |
| CAAACACG | 0.17 |
| ATGGGGTA | -0.0735 |
| AACTGAAA | 0.422 |
| AGGCCAGC | -0.157 |
| ATAAATTC | 0.102 |
| ACAGCCGT | -0.0628 |
| ACCTGTCG | 0.00512 |
| CAGTTAGC | -0.218 |
| CGTGTAAG | -0.0021 |
| ATATATAA | 0.273 |
| CGACCTGC | -0.0774 |
| CGCGCGGA | 0.0633 |
| CGAAGAAA | 0.195 |
| CTGTGAAC | -0.0759 |
| ATTAAAGA | 0.0703 |
| CCACTGGC | -0.0254 |
| CACCTAAA | 0.0511 |
| TAGATCGA | 0.0552 |

| Sequence | PBM E-score |
| --- | --- |
| GGTTTTGA | 0.111 |
| CTCACCAC | -0.168 |
| ATGTTTAA | 0.0895 |
| ATTTCACA | 0.205 |
| ATTTAAGG | 0.00576 |
| CAAACCTA | 0.0393 |
| CGTTTTGC | 0.197 |
| GAACAAAC | 0.181 |
| GAGGGGAA | 0.0394 |
| AATTTTAT | 0.217 |
| AACTCATG | 0.129 |
| GTATCGTA | 0.0508 |
| TCTGAAGA | -0.149 |
| ATTTTGTG | 0.281 |
| ATTATTAC | 0.269 |
| GTTTGACA | 0.0294 |
| TGAGACAA | 0.274 |
| CAAAAGTG | 0.00054 |
| ACTGGTTG | 0.0694 |
| ACGTTTCA | 0.48 |
| GGATAAGA | 0.0906 |
| CGTATAAA | 0.263 |

| Sequence | PBM E-score |
| --- | --- |
| CTAGATTA | -0.0366 |
| CGTAAACA | 0.186 |
| AATGAAAC | 0.44 |
| CCTAGAAA | 0.144 |
| ACTCTCCG | -0.0208 |
| CTCCCGTC | 0.0578 |
| ACTGTGAA | 0.27 |
| GTATTAAA | 0.166 |
| CCAAATTA | 0.221 |
| AATATCAC | 0.107 |
| TGTTTTAA | 0.364 |
| ATGTTTAG | 0.214 |
| ATTTCATA | 0.124 |
| TAATAATA | 0.181 |
| ATAAAATA | 0.257 |
| TATGAAGA | 0.0389 |
| GAATGATC | 0.00293 |
| GCCCTCAA | -0.23 |
| ACATACAG | 0.0443 |
| AACAATTG | -0.0846 |
| GCACTCCA | -0.161 |
| AATTGAAC | -0.0364 |

| Sequence | PBM E-score |
| --- | --- |
| CCCGACGA | 0.284 |
| TATCAACA | 0.149 |
| TTGTGAAA | 0.342 |
| GACATTGA | 0.051 |
| AAAAAATT | 0.197 |
| GAAACATA | 0.433 |
| AAATATGA | 0.308 |
| AAGTAACT | 0.0625 |
| GCCTGAAC | -0.209 |
| GCGCCGGA | -0.0097 |
| AAAAACCG | 0.178 |
| CTTTCGGA | 0.0344 |
| ACAAAAAC | 0.201 |
| AAATCTGA | 0.266 |
| ACTGAAAC | 0.477 |
| CAAACAAC | 0.223 |
| ATCAGCCA | -0.0331 |
| AACAAAGC | 0.294 |
| CAACCTGC | 0.0657 |
| AGCGCTAG | -0.0146 |
| CTGAAAAC | 0.0248 |
| GGAACTAC | -0.105 |

| Sequence | PBM E-score |
| --- | --- |
| AACTCAGC | 0.109 |
| ACAAGAAT | 0.137 |
| AAAATTTG | 0.0212 |
| GGCTTTAA | 0.0191 |
| GGTCTTCA | -0.164 |
| CAAAATAC | 0.115 |
| TATGAAAA | 0.152 |
| CTCTTATA | 0.267 |
| CCATGCCC | -0.0778 |
| CAGACATA | 0.0544 |
| CGCATGAC | -0.0101 |
| CTACCAAA | 0.0171 |
| ACAAGTTC | -0.00961 |
| AATTAATG | 0.232 |
| ACTTACCT | -0.0503 |
| TGCTGAAA | 0.24 |
| AAAAGTAA | 0.287 |
| AACGTTGG | 0.038 |
| GTTGGTCA | 0.121 |
| AAAAATTC | 0.224 |
| TTAGGAAA | 0.292 |
| AGATTAAT | 0.0881 |
